Test [1] in a line: cAMP Responsive Elements (CRE) small molecule antagonists, cell-based qHTS assay: qHTS cell viability counter screen (AID 2060913). Also: nearly all actives have a fitted effect of over 40% in size. The gist of the method: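 CRE-bla HEK293T cells (2,000/well, 18 h) given compound plus NKH477 0.25 uM final for 3 h at 37C; viability counter-screen by CellTiter-Glo luminescence in same wells after 30 min.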
(In general: Quantitative high-throughput screening tests each substance at several concentrations.)

The nature of test [2]: cAMP Responsive Elements (CRE) small molecule agonists, cell-based qHTS assay: qHTS cell viability counter screen (AID 2060914).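 Also: viability read after 3 h of compound exposure; nearly all actives have a fitted effect of over 50% in size.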 The procedure, abridged: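 CRE-bla HEK 293T cells, plated 18 h at 37 °C, were exposed to compounds for 3 h at 37 °C/5% CO2. Viability was then measured in the same wells by CellTiter-Glo luminescence after 30 min at room temperature.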

From PubChem BioAssay (Tox21) come the findings set out here.

Records with an inconclusive call do not appear. Entries that show only a call come without a potency. The source made the active and inactive calls. Calls follow the shape of the dose curve; as a rule, active = well fitted cell-killing curve with a large enough effect in the repeat runs; inconclusive = weak or mixed curves, or effect the other way; inactive = flat fitted curve, though single readings scatter.

In the case of `COc1ccc(C(=O)N2CCN(CC(=O)N3CCOCC3)CC2)cc1`, the Potency entry in test [1] and in test [2] was “inactive” each time.

With `CC(O)COC(C)(C)C` (configuration not stated), the Potency entry in test [1] and in test [2] was “inactive” each time.

`Cc1ccccc1CCO`: the Potency result in test [1] and in test [2] was “inactive” in each case.

As to `O=[N+]([O-])c1cc(N(CCO)CCO)ccc1NCCO`, the Potency entry in test [1] and in test [2] was “inactive” in each case.

As to `CCCCCCCCCOC(=O)c1ccccc1C(=O)OCCCCCCCCC`, the Potency entry in test [1] and in test [2] was “inactive” each time.

Regarding `Cc1ccc(-c2ncc(Cl)cc2-c2ccc(S(C)(=O)=O)cc2)cn1`, the Potency result in test [1] and in test [2] was “inactive” throughout.
